Bioassay records (PubChem)
Sampled rows, rich in hits. Any-hit rate of the full collection: about 2.6%.
KKLEB tox: CF airway cell cytotoxicity counter-screen. 360,000 compounds, 0.36% hits. AID 602141. activity change (cytotoxicity), % at 5 µM. KKLEB CF airway cells viability, ATPlite luminescence, overnight; stronger effect = lower value; cells stimulated with P. aeruginosa culture filtrate;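 active = corrected activity change at or below -50% at 5 µM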
EWS-Fli block: blocks EWS/Fli oncoprotein-driven transcription; A673 NR0B1-luciferase reporter, viability-normalised; inhibition, % at 12.6 µM; 350,000 compounds, 0.67% hits; AID 651661;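 active = mean inhibition of at least 50% after viability correction, with every replicate also passing that limit; inconclusive = mean reaches 50% but only one of two replicates passes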;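 also: firefly luciferase signal divided by Alamar Blue viability fluorescence both relative to DMSO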
LGR2 inh: blocks bursicon-induced cAMP signaling via Drosophila LGR2; HEK293 LGR2, CRE-luciferase, bursicon-stimulated, 4 h; inhibition, % at 9.99 µM; 380,000 compounds, 0.35% hits; AID 720647;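 active = drop in luminescence signal, shown as inhibition above about 50% in the replicate tests, limit read from the data, passing the limit was not always enough; inconclusive = probably only some replicates passing the limit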;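 also: agonist challenge used bursicon conditioned medium at about half maximal strength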
TROY NFkB inh: TROY signaling inhibition | Q293 LMP1-TROYcd NF-kB luciferase reporter, 4 h | 360,000 compounds, 0.98% hits | inhibition, % at 10 µM;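 active = compounds whose plate-normalised and pattern-corrected inhibition of the luciferase reporter signal at the single screening dose is 50% or more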
CF NFkB inh: cystic fibrosis NF-kB activation inhibition. KKLEB NF-kB-GFP reporter, PAF-induced, GFP fluorescence overnight. inhibition, % at 5 µM. 360,000 compounds, 0.86% hits;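 active = at least 50% inhibition at 5 µM, scaled per plate between neutral and stimulator controls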;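 also: PAF is a Pseudomonas aeruginosa culture filtrate used as stimulus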
TWEAK-Fn14 inh: inhibitors of TWEAK-Fn14 interaction signaling; AID 1159606; 360,000 compounds, 2% hits; TWEAK-stimulated Fn14 reporter cells, luciferase luminescence, 8 h; inhibition, % at 10 µM; in the data active = inhibition above about 50%
CF NFkB inh conf: confirmation of cystic fibrosis induced NF-kB inhibitors; 1,300 compounds, 64% hits; AID 602472; shares compounds with CF NFkB inh; inhibition, % at 5 µM; KKLEB CF airway cells, PAF-induced NF-kB-GFP fluorescence, overnight; in the data active = inhibition above about 40%;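 also: stimulus PAF is a Pseudomonas aeruginosa filtrate and not platelet activating factor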
A number is an active result; - = inactive; ? = inconclusive; . = no result given.

SMILES	KKLEB tox	EWS-Fli block	LGR2 inh	TROY NFkB inh	CF NFkB inh	TWEAK-Fn14 inh	CF NFkB inh conf
COc1cc(NC(=O)c2cc3cccc(OC)c3o2)cc(C(=O)Nc2cccc(C(F)(F)F)c2)c1	-	-	-	-	62	57	70
N#C[C@H]1[C@@H](c2ccc(C#CC3CC3)cc2)[C@@H](CO)N1C(=O)Cc1ccccn1	.	-	-	.	.	.	.
Cc1ccc(S(=O)(=O)Nc2ccc3c(c2)C(=O)N([C@@H](C)CO)C[C@H](C)[C@H](CN(C)S(=O)(=O)c2cccs2)OCCCC[C@@H](C)O3)cc1	.	-	-	.	.	.	.
COc1ccc(Cn2cc(CN3CC(N4CCCCC4)CS3(=O)=O)nn2)cc1 (stereo unspecified)	.	-	-	-	.	-	.
COc1ccccc1N1CCN(S(=O)(=O)c2ccc(-c3cnc(C4CC4)o3)cc2)CC1	-	.	-	-	-	-	.
Nc1nc(/C=C/c2cccnc2)nc(-c2ccccc2O)n1	-	-	?	-	91.1	-	74.6
CC(=O)c1c(O)cc2c3c1OC(C)(C)C1CCC(C)(CC31)O2 (stereo unspecified)	-	-	-	-	74.1	78.9	65.5
O=C1NC(=S)N/C1=C/c1cccnc1	-	-	-	-	52	53	46
COC(=O)[C@]12CCCCC=C1N(CCc1ccc(OC)c(OC)c1)C(=O)[C@H](CC(=O)NCc1cccc3ccccc13)C2	.	-	-	.	.	.	.
C[C@H]1CN([C@@H](C)CO)S(=O)(=O)c2ccc(Br)cc2O[C@H]1CN(C)S(=O)(=O)c1ccc(F)cc1	.	-	-	.	.	.	.
Cc1nc2ccccc2c2oc(C(=O)N3CC(C)CC(C)C3)cc12 (stereo unspecified)	-	-	-	-	-	-	.
C[C@@H]1CN([C@H](C)CO)C(=O)c2cc(NS(C)(=O)=O)ccc2O[C@H]1CN(C)S(=O)(=O)c1ccc(Cl)cc1	.	-	.	.	.	.	.
COc1cccc(C(=O)N2CCCc3ccccc32)c1	-	.	.	-	54	-	-
CCCCOCCCNC(=O)C[C@H]1C[C@@]2(C(=O)OC)C(=C[C@H](C(C)(C)C)O[C@@H]2C)N(Cc2ccccc2)C1=O	.	-	-	.	.	.	.
COCC(=O)N1C[C@@H](C)[C@@H](OC)CN(C)C(=O)c2ccc(NS(C)(=O)=O)cc2OC[C@@H]1C	.	-	-	.	.	.	.
O=c1c2[nH]c3ccccc3c2ncn1CCC1=CCCCC1	-	.	.	-	-	-	.
COc1ccc(-c2ccccc2[C@H]2[C@@H]3C=CC[C@@H](C)[C@@H]3C(=O)N2Cc2ccccc2)cc1	-	-	-	-	60.4	-	50.2
Cc1ccccc1Nc1nc(N)nc(CSc2nc3ccccc3s2)n1	-	.	-	-	-	-	.
CC(C)(C)C(=O)NC(NC(=O)C(C)(C)C)c1ccc([N+](=O)[O-])cc1	-	.	-	-	-	-	.
O=C(/C=C/c1cccc([N+](=O)[O-])c1)NC(=S)Nc1ccc(CN2CCOCC2)cc1	-	-	-	-	67.4	63.1	54.9
COCOc1ccc(/C=C/C(=O)c2c(O)cc(OCOC)cc2OCOC)cc1	-	.	.	-	51.9	-	-
O=C1NC(=S)N/C1=C/c1cccc([N+](=O)[O-])c1	-	-	-	-	-	-	.
C[C@H]1CCCCO[C@@H](CN(C)C(=O)Nc2cccc3ccccc23)[C@@H](C)CN([C@@H](C)CO)C(=O)c2cc(NC(=O)c3ccncc3)ccc2O1	.	-	-	.	.	.	.
O=[N+]([O-])c1cc(S(=O)(=O)NCCN2CCOCC2)ccc1Sc1nnnn1-c1ccccc1	-	-	.	-	73	89	-
O=C(N/N=C/c1coc2ccc(Cl)cc2c1=O)c1ccc(O)cc1	-	-	-	-	51	70	-
SMILES	KKLEB tox	EWS-Fli block	LGR2 inh	TROY NFkB inh	CF NFkB inh	TWEAK-Fn14 inh	CF NFkB inh conf
Cc1ccccc1C(=O)N1CCN(c2ccc(NC(=O)c3cccc(OC(C)C)c3)cc2)CC1	-	.	-	-	53	-	53
COc1ccc(-c2oc3ccc(-c4ccc(OC)nc4)cc3c2C#CC2(O)CCCCC2)cc1	-	-	-	-	64.4	-	54.2
CCOC(=O)c1sc(NC(=S)NC(=O)c2ccc(OC)cc2)nc1C	-	-	-	-	-	-	.
C[C@H]1CN([C@@H](C)CO)C(=O)c2cc(NS(=O)(=O)c3ccc(F)cc3)ccc2O[C@@H]1CN(C)Cc1ccc(C(F)(F)F)cc1	.	-	-	.	.	.	.
Cc1ccc(N/C=C(\C2OC(=O)c3ccccc32)[N+](=O)[O-])c(C)c1 (stereo unspecified)	-	-	-	-	-	-	.
c1ccc(CNc2ncnc3scc(-c4cccs4)c23)nc1	-	-	-	-	52.2	-	-
O=C(Nc1cc(F)ccc1F)N[C@H]1CC[C@H](CCn2cc(C3CC3)nn2)O[C@@H]1CO	.	-	-	.	.	.	.
COCC(=O)Nc1ccc2c(c1)OC[C@@H](C)N(Cc1ccncc1)C[C@@H](C)[C@H](OC)CN(C)C2=O	.	-	-	.	.	.	.
Cc1cc(C)c(C(=O)/C=C/c2ccc(C(C)C)cc2)c(=O)[nH]1	-	-	79.6	54.5	59.2	92.6	53.3
O=C(NC(=S)Nc1ccc(CN2CCOCC2)cc1)c1ccc([N+](=O)[O-])cc1	-	-	-	-	-	-	.
Cc1ccc(S(=O)(=O)Nc2ccc3c(c2)C(=O)N([C@H](C)CO)C[C@H](C)[C@H](CN(C)Cc2ccccc2)OCCCC[C@H](C)O3)cc1	.	-	-	.	.	.	.
O=C(NCc1ccccn1)C1CCCN(S(=O)(=O)c2cc(Cl)ccc2Cl)C1 (stereo unspecified)	-	.	.	-	87.2	-	-
COc1ccc(-c2oc3ccc(-c4ccc5c(c4)OCO5)cc3c2C#CC2(O)CCCCC2)cc1	-	-	-	-	60.6	-	52.9
CC(C)(C)OC(=O)CC(S(=O)(=O)c1ccccc1)S(=O)(=O)c1ccccc1	-	-	-	-	85.5	-	-
CC1Cc2ccccc2N1c1ncnc2nc[nH]c12 (stereo unspecified)	-	.	.	-	64.8	59.7	86.5
CC(=O)Nc1cccc(NC(=O)c2cc(-c3cccnc3)nc3ccc(Br)cc23)c1	-	-	-	-	84	-	57
Cc1cc(C(=O)COC(=O)C2COc3ccccc3O2)c(C)n1CC1CCCO1 (stereo unspecified)	-	.	.	-	-	-	.
O=C1NC(=O)C(=Cc2ccc(Cl)cc2Cl)S1	-	-	-	54	54	-	-
COc1cc(C(=O)N/N=C/c2coc3ccc(Cl)cc3c2=O)ccc1O	-	-	-	-	61	-	-
CC1(C)CC(=O)c2sc(NC(=O)CCS(=O)(=O)c3ccccc3)nc2C1	-	-	-	-	68.3	-	-
CN(C)C(=O)C[C@@H]1CC[C@@H]2[C@H](COC[C@@H](O)CN2S(=O)(=O)c2ccccc2)O1	.	.	-	.	.	.	.
